In all, about 16,000 sequences were measured (“e-score”: median about -0.044, highest 2% from about 0.38 on). The sample holds the highest values, similar sequences and a random draw of the others, so the mix is not that of the screen.

The target of the assay is T1, GST-NbGlk1(82-244) (Nicotiana benthamiana).
T1 chain: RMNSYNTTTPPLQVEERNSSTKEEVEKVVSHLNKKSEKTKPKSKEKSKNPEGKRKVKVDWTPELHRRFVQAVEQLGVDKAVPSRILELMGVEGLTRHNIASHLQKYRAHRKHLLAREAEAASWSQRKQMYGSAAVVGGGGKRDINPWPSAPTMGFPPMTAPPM
Nature of the assay: protein-binding microarray; NbGlk1 is a Golden2-like transcription factor of Nicotiana benthamiana; high values mean tight binding. As to conditions: protein: recombinant; tags: GST (pTH6838); dsDNA, one strand shown.
On to AAATTTTC, for which the binding signal stood at 0.273 ± 0.00676 E-score.
The figure for ATCGCGGC is 0.208 ± 0.0886 E-score; for AAAGGAAT it is 0.27 ± 0.0558 E-score; for CACAATCG it is 0.268 ± 0.00572 E-score.
AATTTCCG: the binding signal came out at 0.257 ± 0.00588 E-score.
The figure for AATATTCT is 0.313 ± 0.0605 E-score; for ATCCACCC it is 0.255 ± 0.0461 E-score.
The figure for ACATATCG is 0.226 ± 0.0607 E-score; for ATCGGCAA it is 0.216 ± 0.00468 E-score; for AGAAATCC it is 0.464 ± 0.00886 E-score.
Under CAAATCAA stands 0.228 ± 0.037 E-score; under AGATTCAC, 0.289 ± 0.0335 E-score.
Consider AAGATTGT, for which the binding signal stood at 0.297 ± 0.0412 E-score.
As to AGATTGCA, the binding signal amounted to 0.4641 ± 0.00231 E-score.
As to ATCGCGTC, the binding signal came out at 0.285 ± 0.0397 E-score.
With ATTACGAC, the binding signal worked out at 0.351 ± 0.0302 E-score.
Regarding AAGATATA, the binding signal came to 0.3097 ± 0.00108 E-score.
Under AACAGATA stands 0.271 ± 0.00439 E-score.
As for AAATCACG, the binding signal stood at 0.381 ± 0.0177 E-score.
The figure for ATCCTATC is 0.258 ± 0.104 E-score; for AGATCGCC it is 0.353 ± 0.0264 E-score.
The figure for AACAAGAT is 0.228 ± 0.0325 E-score; for AAAATCGC it is 0.405 ± 0.00862 E-score.
Under AAGGAAAT stands 0.3484 ± 0.000416 E-score.
For AAATCAAG, the binding signal amounted to 0.318 ± 0.0251 E-score.
The figure for ATCTCAAG is 0.256 ± 0.0583 E-score; for ATCTCATA it is 0.291 ± 0.0411 E-score; for ATCTGTTG it is 0.301 ± 0.07 E-score.
Under ACGATACG stands 0.207 ± 0.012 E-score.
The figure for ATCGTGTA is 0.262 ± 0.115 E-score.
As for ATTGCAGA, the binding signal worked out at 0.253 ± 0.0406 E-score.
As for ACGGAATC, the binding signal amounted to 0.453 ± 0.0108 E-score.
Consider AGAGATTG, for which the binding signal was 0.325 ± 0.048 E-score.
For ATTATCCC, the binding signal came out at 0.261 ± 0.0646 E-score.
Under AAGAATAT stands 0.331 ± 0.00702 E-score.
For the sequence AGGGCAAT, the binding signal came to 0.201 ± 0.0755 E-score.
For ACAAATAA, the binding signal is 0.23 ± 0.0836 E-score.
Take AGTATCAG: the binding signal was found to be 0.272 ± 0.0918 E-score.
The figure for AATCGATC is 0.26 ± 0.0524 E-score; for AGATACCT it is 0.216 ± 0.0648 E-score.
Under CAAATACG stands 0.225 ± 0.0583 E-score; under ATTTCAGA, 0.265 ± 0.0287 E-score.
Under AGATCGGG stands 0.239 ± 0.0369 E-score; under AATCAACT, 0.274 ± 0.00959 E-score; under ATTTCCCG, 0.3088 ± 0.000826 E-score.
Turning to ATCCCTTA, the binding signal was 0.215 ± 0.0752 E-score.
With AATCGCGC, the binding signal was 0.311 ± 0.0585 E-score.
Under AATCAAGT stands 0.233 ± 0.1 E-score.
Consider AGTGGATA, for which the binding signal was determined as 0.257 ± 0.0756 E-score.
The figure for CAAGATCC is 0.33 ± 0.0132 E-score; for ATTATATA it is 0.215 ± 0.115 E-score.
The figure for ATCTCTTC is 0.286 ± 0.00741 E-score.
In the case of ATCTGCGC, the binding signal came to 0.317 ± 0.0626 E-score.
In the case of AAAAAAAT, the binding signal is 0.286 ± 0.0488 E-score.
With CAAATCCG, the binding signal was 0.389 ± 0.00882 E-score.
The figure for AGAATCTG is 0.4793 ± 0.00413 E-score; for ATCCGCCG it is 0.216 ± 0.0636 E-score; for ATCCCCAT it is 0.277 ± 0.00736 E-score.
Under ACGATCCT stands 0.272 ± 0.0244 E-score.
The figure for AGGATATG is 0.301 ± 0.025 E-score; for ATTTCACA it is 0.304 ± 0.0596 E-score; for ATTCTCAC it is 0.299 ± 0.0167 E-score.
On to ACGATCGC, for which the binding signal stood at 0.252 ± 0.0832 E-score.
Under CAATCCCG stands 0.284 ± 0.05 E-score; under AGAATCTC, 0.469 ± 0.0125 E-score.
For AATCTGTC, the binding signal was found to be 0.391 ± 0.00978 E-score.
The figure for AAATCCCA is 0.4 ± 0.00412 E-score; for ATTCGCAG it is 0.292 ± 0.0538 E-score.
AGATCTTA: the binding signal worked out at 0.347 ± 0.0143 E-score.
Under ATTTCCTA stands 0.358 ± 0.0333 E-score; under AATCGCAG, 0.224 ± 0.0787 E-score; under AATGAATC, 0.262 ± 0.0542 E-score.
For the sequence CAGATTCG, the binding signal was 0.438 ± 0.0122 E-score.
On to AAGGAGAT, for which the binding signal amounted to 0.261 ± 0.0685 E-score.
Under ATATCACA stands 0.369 ± 0.031 E-score; under ATTTGCAC, 0.305 ± 0.0821 E-score.
ATATAAAT: the binding signal is 0.276 ± 0.0236 E-score.
On to ACATATCT, for which the binding signal was 0.344 ± 0.0128 E-score.
The figure for ATTACACG is 0.268 ± 0.0173 E-score; for ACAGATAT it is 0.415 ± 0.0135 E-score; for CAGAATTC it is 0.234 ± 0.013 E-score.
The figure for AGATTTTA is 0.414 ± 0.0235 E-score; for AAGATCAG it is 0.222 ± 0.0847 E-score; for ATATCGTA it is 0.364 ± 0.049 E-score.
For AATCTATG, the binding signal came to 0.38 ± 0.0331 E-score.
As to ATATGAGA, the binding signal was 0.231 ± 0.0943 E-score.
Turning to AGCAATCA, the binding signal stood at 0.321 ± 0.00992 E-score.
Under AGGATCTC stands 0.402 ± 0.0113 E-score; under AGATATCC, 0.47954 ± 0.00034 E-score.
For the sequence ATAATATC, the binding signal was found to be 0.347 ± 0.0287 E-score.
The figure for ATATCATG is 0.373 ± 0.00698 E-score; for AATCCAGA it is 0.349 ± 0.0199 E-score.
With ATCCACAT, the binding signal is 0.256 ± 0.0906 E-score.
Under CAATCTAA stands 0.351 ± 0.0122 E-score; under AAATACGG, 0.207 ± 0.0643 E-score; under AGAATCCC, 0.433 ± 0.00879 E-score.
Take ATATCATA: the binding signal is 0.307 ± 0.0181 E-score.
Under AGGAAATA stands 0.239 ± 0.0792 E-score.
The figure for AAATTATA is 0.256 ± 0.00661 E-score; for ACGAATCA it is 0.247 ± 0.0177 E-score; for ATCGCGTG it is 0.304 ± 0.0178 E-score.
Turning to AATCTACC, the binding signal was determined as 0.404 ± 0.00847 E-score.
Under AATCCTTG stands 0.336 ± 0.0164 E-score; under ACCGATAT, 0.364 ± 0.00959 E-score; under AGCGGATA, 0.27 ± 0.022 E-score.
Under AATCTTTG stands 0.378 ± 0.0158 E-score.
On to ACAAGATA, for which the binding signal turned out to be 0.322 ± 0.00757 E-score.
Under ATCAGTGA stands 0.218 ± 0.0932 E-score; under ATATCAGG, 0.305 ± 0.00775 E-score; under CAGATTTC, 0.4864 ± 0.00115 E-score.
The figure for AATCCGCA is 0.395 ± 0.0273 E-score.
Regarding ATTCCCAG, the binding signal is 0.291 ± 0.0505 E-score.
Under CAGAATCG stands 0.33 ± 0.0217 E-score.
Under ATCGCGCA stands 0.358 ± 0.0372 E-score; under ACGAATCC, 0.361 ± 0.00735 E-score.
For the sequence ACATAATC, the binding signal was determined as 0.327 ± 0.0217 E-score.
Under AATCCTGG stands 0.3628 ± 0.00311 E-score.
Regarding ATGCGTAA, the binding signal stood at 0.21 ± 0.0884 E-score.
The figure for AAAGTATC is 0.243 ± 0.0118 E-score.
Under AATCTCAA stands 0.421 ± 0.0141 E-score.
Consider ATATTACA, for which the binding signal is 0.281 ± 0.0562 E-score.
The figure for ATAGATAC is 0.26 ± 0.0116 E-score; for ATTCCCTG it is 0.323 ± 0.0549 E-score.
Take AGATTCAT: the binding signal was determined as 0.24 ± 0.0201 E-score.
Under AAGATCTA stands 0.356 ± 0.00732 E-score.
Under AGGCAATC stands 0.417 ± 0.0072 E-score; under CAGAAATC, 0.405 ± 0.0372 E-score.
With ATCTGAGG, the binding signal was determined as 0.265 ± 0.031 E-score.
Under ACCGGAAT stands 0.243 ± 0.0509 E-score; under AAATCGCA, 0.3786 ± 0.00224 E-score.
For the sequence AATTCTGC, the binding signal was found to be 0.204 ± 0.0116 E-score.
Turning to AACACAAT, the binding signal stood at 0.213 ± 0.0479 E-score.
Under ACCGGATA stands 0.262 ± 0.0765 E-score.
For the sequence ATCGTGCG, the binding signal worked out at 0.234 ± 0.00703 E-score.
For the sequence ATATTTTA, the binding signal came out at 0.311 ± 0.0242 E-score.
The figure for AGATCTCG is 0.431 ± 0.0229 E-score.
In the case of AAGATATC, the binding signal is 0.4749 ± 0.00348 E-score.
Under AAAAATAA stands 0.229 ± 0.0366 E-score; under CAAATCTA, 0.412 ± 0.0148 E-score; under ATTGCGCG, 0.378 ± 0.00773 E-score.
The figure for ATGGCAAT is 0.237 ± 0.0667 E-score; for ATGATTGC it is 0.33 ± 0.019 E-score; for ATTTTATA it is 0.281 ± 0.0713 E-score.
Under ATTACACA stands 0.31 ± 0.0413 E-score; under AATCCCTA, 0.281 ± 0.0127 E-score.
AATCTGGG: the binding signal stood at 0.428 ± 0.0442 E-score.
Under ATTCCGCA stands 0.238 ± 0.0649 E-score; under ACAGATTA, 0.362 ± 0.0124 E-score.
Turning to AATCAGTG, the binding signal was 0.266 ± 0.0198 E-score.
The figure for ATCTACAC is 0.34 ± 0.0325 E-score; for ACAATCCG it is 0.334 ± 0.019 E-score.
Turning to ATATCTGA, the binding signal was determined as 0.399 ± 0.00857 E-score.
The figure for AAAATCCA is 0.454 ± 0.016 E-score.
As to ATATCGGG, the binding signal was 0.343 ± 0.0169 E-score.
The figure for AAAGATAT is 0.342 ± 0.0309 E-score; for AAAGATCC it is 0.292 ± 0.0246 E-score.
The figure for AAAGCAAT is 0.27 ± 0.0827 E-score; for ATATACGA it is 0.236 ± 0.0113 E-score.
The figure for AAATATGA is 0.226 ± 0.0549 E-score; for ACCAAGAT it is 0.289 ± 0.0649 E-score.
Regarding CAAATTCA, the binding signal was 0.203 ± 0.0475 E-score.
As to ATACAGAT, the binding signal worked out at 0.232 ± 0.0349 E-score.
On to AAGGATTC, for which the binding signal was determined as 0.3738 ± 0.00237 E-score.
Take ATTCTCAG: the binding signal was 0.32 ± 0.0298 E-score.
In the case of ATAATCTG, the binding signal turned out to be 0.356 ± 0.0112 E-score.
Under AATCGGAT stands 0.357 ± 0.0422 E-score; under ATCTGCAA, 0.317 ± 0.0136 E-score; under CAATCCTC, 0.269 ± 0.0948 E-score.
The figure for AAAAATCA is 0.336 ± 0.0224 E-score; for AATTTCGT it is 0.284 ± 0.0162 E-score.
Under ATTTGCAA stands 0.304 ± 0.00257 E-score; under CAAATTCG, 0.213 ± 0.1 E-score.

The values are drawn from paper PMC5836133, “The intracellular immune receptor Rx1 regulates the DNA-binding activity of a Golden2-like transcription factor”.
